The record followed here is article PMC13494018.

The target in the assay is CD276, Q5ZPR3.
Chain of CD276, Q5ZPR3 (Q5ZPR3 whole entry): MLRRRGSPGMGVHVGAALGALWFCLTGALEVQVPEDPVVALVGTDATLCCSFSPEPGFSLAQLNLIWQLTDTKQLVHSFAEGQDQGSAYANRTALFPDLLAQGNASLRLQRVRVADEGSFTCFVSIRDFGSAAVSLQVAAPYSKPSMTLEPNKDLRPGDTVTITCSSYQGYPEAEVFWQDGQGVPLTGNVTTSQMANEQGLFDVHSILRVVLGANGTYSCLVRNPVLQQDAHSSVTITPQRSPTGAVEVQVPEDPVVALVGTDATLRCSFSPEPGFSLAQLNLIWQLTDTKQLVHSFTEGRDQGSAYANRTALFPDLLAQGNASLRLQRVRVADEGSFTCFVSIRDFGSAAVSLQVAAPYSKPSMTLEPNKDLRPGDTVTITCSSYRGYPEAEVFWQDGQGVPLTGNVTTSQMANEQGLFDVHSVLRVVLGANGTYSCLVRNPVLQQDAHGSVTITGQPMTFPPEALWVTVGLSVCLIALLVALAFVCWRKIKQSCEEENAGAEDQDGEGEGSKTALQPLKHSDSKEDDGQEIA

B1: design_616_e8336982-fa4d-4d7c-b06f-9007953e1994_1901_dldesign_0_cycle1_af2pred (protein)
chain: AAAARAAAAALAAEAIAAAAAAVAADPAAAAIIHAQAERARGGDAATAVRAAQAAGVLAAVLAGDEALAAAVTRRAAALLAA
As for B1, the “binding in a display sort” value was “not found (inactive)”.

B2: design_616_e8336982-fa4d-4d7c-b06f-9007953e1994_1581_dldesign_0_cycle1_af2pred (protein)
chain: EEARREELARKAEEKAEEIAKRLAKEGKSVEEIVEEAERYAKELLRPESEEVREEAAGRAANAAVRAYAKVSLELSA
Consider B2, for which the “binding in a display sort” value is “not found (inactive)”.

B3: design_616_e8336982-fa4d-4d7c-b06f-9007953e1994_1205_dldesign_0_cycle1_af2pred (protein)
chain: DQAQAKAVAIKTVEGMLKKMKQLKEEAEKNAADPSIAIPKAEAIKQLAEVSMAILKAAGLDQETIDKYEKEAKALKEAAEKAAKKAKE
As for B3, the “binding in a display sort” value is “not found (inactive)”.

B4: design_616_e8336982-fa4d-4d7c-b06f-9007953e1994_767_dldesign_0_cycle1_af2pred (protein)
chain: AAAREAAVEAAKKQLEELKKKAEELLAYLKANPAASPEEKQKVLEESTKIISQASELAEAYPEVAEQAREAMSAAAKAAILAQKLL
Turning to B4, the “binding in a display sort” value was “not found (inactive)”.

B5: design_616_e8336982-fa4d-4d7c-b06f-9007953e1994_1883_dldesign_0_cycle1_af2pred (protein)
chain: NAEVAKLLGQIIDELQAAQAAAAAGDLKAAAKEAQKAAEAAGKIGDPEKGKELAAGAKADPSKAVEYARQALSIASAAAIKIAA
In the case of B5, the “binding in a display sort” value is “not found (inactive)”.

B6: design_616_e8336982-fa4d-4d7c-b06f-9007953e1994_528_dldesign_0_cycle1_af2pred (protein)
chain: SLLEAALAELRARFEAAKTATPAEAAALVRAAQGTLLTAAAQAGAPLEAMAAVSRVLGAAAETAATAPPEERAAALDAALAEVAALLA
For the molecule B6, the “binding in a display sort” value is “not found (inactive)”.

B7: design_616_e8336982-fa4d-4d7c-b06f-9007953e1994_606_dldesign_0_cycle1_af2pred (protein)
chain: SPLAQAQADLLRRTLAALRRSVERAEELAREDPEAGAARLRALAQSAEVVLEAARGLAAQDPALGAETVAAAREVLERAREAEERAR
Regarding B7, the “binding in a display sort” value was “binds (active)”.

B8: design_616_e8336982-fa4d-4d7c-b06f-9007953e1994_1848_dldesign_0_cycle1_af2pred (protein)
chain: GMAEKEKEYEEKLKEYKAKAKEAAKLTVEDPEAGAKKFKEIIEKAAKDFPERAKEIEEELLKVYREALAAAARAAIAAARA
With B8, the “binding in a display sort” value is “not found (inactive)”.

B9: design_616_e8336982-fa4d-4d7c-b06f-9007953e1994_502_dldesign_0_cycle1_af2pred (protein)
chain: MTPEQLAAMERSVARIAEAGARAPTEEEFESAMTAALALAESFGRKAGAPELATARAREIVAKYRARRLA
With B9, the “binding in a display sort” value was “not found (inactive)”.

B10: design_616_e8336982-fa4d-4d7c-b06f-9007953e1994_1398_dldesign_0_cycle1_af2pred (protein)
chain: PREEVERLEREVREARKRAEAATTVEQAGEAALEALEAEARARRLAEELRARGGDEELAERAERVAEEARAVFLFAAGKAIELAKA
With B10, the “binding in a display sort” value was “not found (inactive)”.

B11: design_616_e8336982-fa4d-4d7c-b06f-9007953e1994_1142_dldesign_0_cycle1_af2pred (protein)
chain: SAKAEAAKKEYEKAKKAAEEAKKVAKAAGDEAGAAAAKALEKSAENALRNGNLEMVKQVKEIAEAEKEIAEKKLK
As for B11, the “binding in a display sort” value is “not found (inactive)”.

B12: design_616_e8336982-fa4d-4d7c-b06f-9007953e1994_719_dldesign_0_cycle1_af2pred (protein)
chain: PTPVEVAEAAAQATIKTAKRQVEEAKRLLKEGKAEEALRLAESAIQNAEIAKDLAENNPEKKEELKKQAEEVKKEAEEVKEEAEKKL
On to B12, for which the “binding in a display sort” value was “not found (inactive)”.

B13: design_616_e8336982-fa4d-4d7c-b06f-9007953e1994_1400_dldesign_0_cycle1_af2pred (protein)
chain: AAAAVAIADKTIAALARQARRLAEEAIRDPDPERARRLVESAEELVRVAEDIAEAMGASPEAKEAVRRAREEVERAREVVER
With B13, the “binding in a display sort” value was “not found (inactive)”.

B14: design_616_e8336982-fa4d-4d7c-b06f-9007953e1994_692_dldesign_0_cycle1_af2pred (protein)
chain: MSEAERLAARGLALARHAALLVGLAVGPEEARRLYAAVAAAAADPAALIEVTTEVLELAKEKAALVPQALTTAREALELLTRARELA
In the case of B14, the “binding in a display sort” value is “not found (inactive)”.

B15: design_616_e8336982-fa4d-4d7c-b06f-9007953e1994_756_dldesign_0_cycle1_af2pred (protein)
chain: SQAALDAAYNSAKAFAESAKRAAEKGDVQAAEAAYKSAKLAAESAKVIGAAAGEEAKKVAEKAEKIAEEAKKLVEKLKKEA
Consider B15, for which the “binding in a display sort” value was “not found (inactive)”.

B16: design_616_e8336982-fa4d-4d7c-b06f-9007953e1994_543_dldesign_0_cycle1_af2pred (protein)
chain: MEEAIAELNKAFAALNAAARTTDAATAQENAKKAIEYAKAAAKAAGEAMAPAAKGIIEQAKEVAAAKAALAA
Regarding B16, the “binding in a display sort” value was “not found (inactive)”.

B17: design_616_e8336982-fa4d-4d7c-b06f-9007953e1994_824_dldesign_0_cycle1_af2pred (protein)
chain: DDLERGRELAEEVARVIREGTPEEAKRAIEEAAERLAELSAGAALLAGSLMVREAAKVPGGEELTAHIRAELLRVLRAKIAAA
As for B17, the “binding in a display sort” value was “not found (inactive)”.

B18: design_616_e8336982-fa4d-4d7c-b06f-9007953e1994_396_dldesign_0_cycle1_af2pred (protein)
chain: GMAELLAELREAEARTTALELMFQAGKNIHPGVAAQGLEAARRLRELAERVADAISPEERARYLAAAERTEELAA
For the molecule B18, the “binding in a display sort” value was “not found (inactive)”.

B19: design_616_e8336982-fa4d-4d7c-b06f-9007953e1994_1415_dldesign_0_cycle1_af2pred (protein)
chain: AAAALAAAVAAAKEIAADLSPEDQAIVVTAAVLAVTGAGLGQAIELARAHPAISAAIMGAAARAQAAVLAAA
On to B19, for which the “binding in a display sort” value was “not found (inactive)”.

B20: design_616_e8336982-fa4d-4d7c-b06f-9007953e1994_632_dldesign_0_cycle1_af2pred (protein)
chain: AAADTEKFKKATEHALKAVELAKEGKLEEAEKEAKKAEEEAKKIKDPVTKAGALALAKAARQVIESKAKE
Consider B20, for which the “binding in a display sort” value is “not found (inactive)”.

B21: design_616_e8336982-fa4d-4d7c-b06f-9007953e1994_1403_dldesign_0_cycle1_af2pred (protein)
chain: GAARAAELQGKADYLLAKSYADAALKSPDPEKAAELLKKAKEYAERALEDPVGAPYGEKALKYIEEVEKAL
For the molecule B21, the “binding in a display sort” value was “not found (inactive)”.

B22: design_616_e8336982-fa4d-4d7c-b06f-9007953e1994_576_dldesign_0_cycle1_af2pred (protein)
chain: SPALELTKRVAEAMAAQARRAAEEDPALGRAQFENALQIAKQFNPEQGALFRAILEATRAEVEAALAAAA
As to B22, the “binding in a display sort” value was “not found (inactive)”.

B23: design_616_e8336982-fa4d-4d7c-b06f-9007953e1994_1297_dldesign_0_cycle1_af2pred (protein)
chain: DPTAEAAARSAEARALRERGAAAGPEAAAVAEAAALAAQRANYYYLISYGDPSAAEAAAKAAEAEAEARELRAELEKLLAEAE
For the molecule B23, the “binding in a display sort” value was “not found (inactive)”.

B24: design_616_e8336982-fa4d-4d7c-b06f-9007953e1994_1283_dldesign_0_cycle1_af2pred (protein)
chain: AAAAAAAAAARAALRAELLALAEEGAKKVLAGEISLGEAVKAIMEAGAADPEAANEAAAYLIRTVMQATQAA
Regarding B24, the “binding in a display sort” value is “not found (inactive)”.

B25: design_616_e8336982-fa4d-4d7c-b06f-9007953e1994_2036_dldesign_0_cycle1_af2pred (protein)
chain: GAEELAAEARKAYNEMLELLEKAKETGKTEEYVKKAAEIGRANPIAGQMAMNTVAARDPELAAKLRKAMA
On to B25, for which the “binding in a display sort” value is “not found (inactive)”.

B26: design_616_e8336982-fa4d-4d7c-b06f-9007953e1994_1040_dldesign_0_cycle1_af2pred (protein)
chain: MEEVLREVERQAESVEKLAQAVIDLAQNDPEAQAKAKELAEKAREARERALEEPETAEEQLKRLQELFEEARRLAAETSRRAIAAA
With B26, the “binding in a display sort” value is “not found (inactive)”.

B27: design_616_e8336982-fa4d-4d7c-b06f-9007953e1994_1495_dldesign_0_cycle1_af2pred (protein)
chain: SEAELAKKFEEGLKKVEEAKKYAKKVEAKDPEKGKKLKELAGEAANAVLRGYAIPEKAEEEWAKVEKIYEEAKKIAA
Take B27: the “binding in a display sort” value is “not found (inactive)”.

B28: design_616_e8336982-fa4d-4d7c-b06f-9007953e1994_1846_dldesign_0_cycle1_af2pred (protein)
chain: AQAEKEAAAAKAKRLLDQLKEFGALAVTAAAASAQQGQAYLAMARQLAANAKEEAKKTGEEGKELAAQAEATLAAAEAGVAAALAAA
On to B28, for which the “binding in a display sort” value is “not found (inactive)”.

B29: design_616_e8336982-fa4d-4d7c-b06f-9007953e1994_787_dldesign_0_cycle1_af2pred (protein)
chain: VAAAISAATSTAVELLRAAAGATPEQRAEAHALAAEVNRAAVAAAADPSALPATRAELERARARLEAVRAALA
As to B29, the “binding in a display sort” value was “not found (inactive)”.

B30: design_616_e8336982-fa4d-4d7c-b06f-9007953e1994_1055_dldesign_0_cycle1_af2pred (protein)
chain: GAAEEARKKAEEALKKIEELKEKAKADPANAGAYALEAVKTAAEASRALREADPALEEEIDRLRQAAAEAIRAALATQTA
Regarding B30, the “binding in a display sort” value is “not found (inactive)”.

B31: design_616_e8336982-fa4d-4d7c-b06f-9007953e1994_1227_dldesign_0_cycle1_af2pred (protein)
chain: SSGAQLVTTAGAVILAQVPPAAHPYVEAATAAGVAEGVEAFLSGLQEARKALSPEDAAVLLAATTAGLAAGAKAVIA
Turning to B31, the “binding in a display sort” value was “not found (inactive)”.

B32: design_616_e8336982-fa4d-4d7c-b06f-9007953e1994_1719_dldesign_0_cycle1_af2pred (protein)
chain: AEAAGKAAAAAIELSREMLRIAREAGNEEVIAIAQRATAAFNQAMLDKKAGIERLKEVAKEAEELPEGKPVAELVKKAIKAFEA
Regarding B32, the “binding in a display sort” value is “not found (inactive)”.

B33: design_616_e8336982-fa4d-4d7c-b06f-9007953e1994_1745_dldesign_0_cycle1_af2pred (protein)
chain: APLEAVAKEAAEIAAKELPEASLEDALLVAEALLNPEKAKEYFAEVKKRLSPEDAARLFQTVGKAFSQLSLKLQAALAA
For B33, the “binding in a display sort” value is “not found (inactive)”.

B34: design_616_e8336982-fa4d-4d7c-b06f-9007953e1994_1969_dldesign_0_cycle1_af2pred (protein)
chain: GEEEKEKKKERFEEILKKAIEGKATKEEIEQAALDGVAYDGGEAVLALLKAYAEAKDPEVRKYLAQALALAARLTAAKLRA
Consider B34, for which the “binding in a display sort” value is “not found (inactive)”.

B35: design_616_e8336982-fa4d-4d7c-b06f-9007953e1994_1845_dldesign_0_cycle1_af2pred (protein)
chain: MEEEERKKKREKAEELLAKAKEHIEAAAKQGALGDGLKFATEVVREATELDPELGEEVAKRVQQLLAEQSRQAIA
Turning to B35, the “binding in a display sort” value is “not found (inactive)”.

B36: design_616_e8336982-fa4d-4d7c-b06f-9007953e1994_1084_dldesign_0_cycle1_af2pred (protein)
chain: MTVDERLWETTEKLVELIEQVAASAPAFPKEGAIRTIKGLAANAKLAAEAALKAGASPEVTKAAAEKVEKAAKAALAKVE
Take B36: the “binding in a display sort” value was “not found (inactive)”.

B37: design_616_e8336982-fa4d-4d7c-b06f-9007953e1994_1780_dldesign_0_cycle1_af2pred (protein)
chain: MASLAQGVINMVRSLAELAIKASPEEAAKLAAEAADIAIAGGEQFGAETAEEAAKILEEAAKAKPEVAPYAERVKKKLKEL
Take B37: the “binding in a display sort” value is “not found (inactive)”.

B38: design_616_e8336982-fa4d-4d7c-b06f-9007953e1994_1282_dldesign_0_cycle1_af2pred (protein)
chain: AAALEVTRRTIFAMADHAYKSENLETAKAIMKTLGQIAVAAGEEVLKEAREYIEKLAKESTEEKAKALLEGFEEGVAEAKA
On to B38, for which the “binding in a display sort” value is “not found (inactive)”.
